Screening results: PubChem BioAssay, National Center for Advancing Translational Sciences (NCATS)
KB-3-1 tox = KB-3-1 parental cell cytotoxicity; KB-3-1 viability, CellTiter-Glo ATP luminescence, 72 h; Potency, µM (highest dose often 46.1 µM), most hits filed as cytotoxic; 400,000 compounds, 1.4% hits; AID 1347075; also: potency is read from the fitted curve at half-maximal effect; nearly all actives have a fitted effect of over 60% in size
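Cells are dispensed, compounds pinned in, plates held at 37 °C for 72 h, then CellTiter-Glo is added and luminescence read after 10 minutes. Cell line: parental KB-3-1 in phenol-red-free DMEM, 10% FBS.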
A549 viability = counter-screen for Nrf2 inhibitors: cytotoxicity in A549 cells; A549 ARE-Fluc cells, CellTiter-Fluor viability, 18-24 h; Potency, µM (top dose mostly 46 µM), without a hit: at the highest dose activity change, negative = cytotoxicity, most hits filed as inhibitors; 390,000 compounds, 0.16% hits; AID 504648; also: potency is read from the fitted curve at half-maximal effect
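A549 ARE_Fluc cells in 5% FBS OPTI-MEM were exposed to compounds in concentration-response for 18-24 h at 37 deg C. Viability was read by CellTiter-Fluor fluorescence (Ex 405/Em 525) after 30 min, before the luciferase read.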
KB-V1 MDR tox = KB-V1 MDR subline cytotoxicity; KB-V1 MDR cells viability, CellTiter-Glo, 72 h; Potency, µM (titrated, usually from 46.1 µM), actives largely listed as cytotoxic; 400,000 compounds, 3.4% hits; also: potency is read from the fitted curve at half-maximal effect; nearly all actives have a fitted effect of over 60% in size
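KB-V1 MDR subline cells in DMEM (phenol-red free, 10% FBS) exposed to compounds in qHTS concentration series for 72 h at 37 degrees C. Viability read by CellTiter-Glo luminescence; concentration-effect curves fitted after normalization and correction.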
Nrf2 inh = inhibitors of Nrf2 signaling; Potency, µM (top dose mostly 46 µM), for inactives: at the top dose activity change, negative = inhibition, actives largely listed as inhibitors; 360,000 compounds, 2.1% hits; A549 ARE-Fluc reporter, luciferase luminescence, 18-24 h; also: potency is read from the fitted curve at half-maximal effect; nearly all actives have a fitted effect of over 60% in size
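In this cell-based qHTS, ARE-driven firefly luciferase in A549 cells reports Nrf2 activity; the luminescent signal after BugLite lysis is the measured value, with a prior CellTiter-Fluor read for cell health.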
PI4K2A inh = inhibitors of human PI4K2A. Q9BTU6. purified PI4K2A, ADP-Glo luminescence, 1 h; hits give low values. activity change, negative = inhibition, % at 76.9 µM. 420,000 compounds, 0.13% hits. AID 1346378; in the data active = activity change below about -50%; inconclusive = mostly about -30% to -49%;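 also: -100% = wells without enzyme as full effect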
Target sequence (Q9BTU6 whole entry, looked up): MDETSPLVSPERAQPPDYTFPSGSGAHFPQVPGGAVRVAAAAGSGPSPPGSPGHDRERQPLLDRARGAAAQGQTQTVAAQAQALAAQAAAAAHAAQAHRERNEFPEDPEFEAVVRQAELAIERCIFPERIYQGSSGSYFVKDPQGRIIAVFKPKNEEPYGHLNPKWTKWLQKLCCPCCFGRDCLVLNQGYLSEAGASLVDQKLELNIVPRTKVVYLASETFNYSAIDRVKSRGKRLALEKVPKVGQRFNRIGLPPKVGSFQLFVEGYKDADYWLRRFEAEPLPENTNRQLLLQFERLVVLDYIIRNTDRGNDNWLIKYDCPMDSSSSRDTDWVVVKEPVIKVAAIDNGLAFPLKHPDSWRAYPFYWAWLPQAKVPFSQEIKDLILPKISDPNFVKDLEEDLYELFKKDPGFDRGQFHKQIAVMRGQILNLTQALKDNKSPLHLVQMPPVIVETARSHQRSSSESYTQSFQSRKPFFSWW
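PI4K2A activity was measured by ADP-Glo luminescence: enzyme (4 ug/mL stock) and phosphatidylinositol (1.2 mM stock) in Tris pH 7.5/MgCl2/EGTA/Triton X-100 buffer were reacted with ATP (300 microM stock) for one hour at ambient temperature.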
Giardia killer = Giardia lamblia killing | activity change, % at 7.66 µM, hits read low | Giardia lamblia trophozoite viability | 340,000 compounds, 0.15% hits | AID 540267; in the data active = activity change below about -80%; inconclusive = between about -30% and that limit;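 also: parasites exposed to compound for two days anaerobically before the ATP read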
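Media and compound were dispensed first, then trophozoites at 100 cells/well; plates sat 48 hrs at 37 deg C without oxygen before ATP luminescence reagent was added and read after 15-30 min at room temperature.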
Starred values were filed as active, the others as inactive; ! = repeats disagree; [ ] = remark or other dose. This is a sample that favours compounds with a hit; in the whole collection about 5.7% have one here. Unless noted, calls follow the shape of the dose curve; as a rule, active = well fitted curve in the direction sought with a large enough effect; inconclusive = small, poorly fitted or top-dose-only effect, or another doubt; inactive = no such curve, though single readings can be large; an effect the other way counts as inactive or inconclusive. Unless noted, % is scaled to controls: 0 for no effect and ±100 for the full control effect.

`CCCC1(CCC)NC(=O)N(CC(=O)N2CCc3ccccc32)C1=O` gave KB-3-1 tox inactive, A549 viability 9%, KB-V1 MDR tox 16µM*, Nrf2 inh 15%, PI4K2A inh -1 and Giardia killer -6.
`COc1ccc(NC(=O)CCS(=O)(=O)c2nc(-c3cccs3)cc(C(F)(F)F)n2)cc1` gave A549 viability 0%, Nrf2 inh -5%[9.27 µM] and PI4K2A inh 1.
`COc1ccc(-n2c(C)cc(C(=O)COC(=O)c3ccc(O)cc3O)c2C)cc1` gave KB-3-1 tox inconclusive, A549 viability inconclusive, KB-V1 MDR tox inconclusive, Nrf2 inh 13µM*, PI4K2A inh -8 and Giardia killer 5.
`CC(C)CCNC(=O)Nc1ccc2c(c1)N(Cc1ccccc1)C(=O)c1ccccc1S2` gave A549 viability 1%, Nrf2 inh inconclusive and PI4K2A inh -2.
CN1[C@@H](Cc2ccccc2)COc2cccc(N3CCCC3)c2S1(=O)=O was read as PI4K2A inh -4.
Screening COc1ccc(/C=C2\CC3(OC(=O)c4ccccc4)CCCN2C3)cc1 (centres undefined) returned PI4K2A inh 2.
`CCOc1cc(C(=O)OCC(=O)Nc2cccc(S(=O)(=O)NC3=NCCCCC3)c2)cc(OCC)c1OCC` gave KB-3-1 tox inactive, A549 viability 3%, KB-V1 MDR tox 8.2µM*, Nrf2 inh -10%, PI4K2A inh 3 and Giardia killer -8.
COc1ccc(CCn2c3c(c(=O)[nH]c2=S)CN(c2ccccc2)CN3)cc1OC was read as A549 viability 10%, Nrf2 inh -26% and Giardia killer -9.
CCOC(=O)c1c(C)oc2nc(C)nc(N3CCN(c4cccc(C(F)(F)F)c4)CC3)c12 was read as KB-3-1 tox inconclusive, A549 viability -2%, KB-V1 MDR tox 16µM*, Nrf2 inh inconclusive and PI4K2A inh 2.
`COc1ccc(C2=Nn3c(nnc3-c3cc(OC)ccc3OC)SC2)c(OC)c1` gave A549 viability 2% and Nrf2 inh inconclusive.
Screening CC(=O)N1CCN(S(=O)(=O)c2ccc3c(c2)OCCO3)CC1 returned KB-3-1 tox inconclusive, A549 viability 1%, KB-V1 MDR tox inactive, Nrf2 inh -7%, PI4K2A inh -3 and Giardia killer -29.
`COc1ccc(C(=O)n2nc(-c3ccc(OC)cc3)nc2N)cc1` gave KB-3-1 tox inactive, A549 viability 3%, KB-V1 MDR tox inactive, Nrf2 inh inconclusive, PI4K2A inh -4 and Giardia killer 4.
CCn1cc(C(=O)NCCc2ccc(Cl)cc2)c(=O)c2cc(S(=O)(=O)N(C)C)ccc21 was read as KB-3-1 tox inconclusive, A549 viability 1%, KB-V1 MDR tox inactive, Nrf2 inh -3%, PI4K2A inh 3 and Giardia killer 20.
For Nc1nc2ccccc2n1/N=C/c1ccc(-c2ccccc2)o1 the results were KB-3-1 tox inconclusive, A549 viability inconclusive, KB-V1 MDR tox 21µM*, Nrf2 inh inconclusive, PI4K2A inh -5 and Giardia killer -28.
COc1ccc(CNC(=O)CCc2c(C)c3cc4c(C)c(C)oc4cc3oc2=O)cc1OC was read as A549 viability -9%, Nrf2 inh 12% and PI4K2A inh -12.
`Cc1ccccc1C(=O)OCc1cc(=O)n2nc(C3CC3)sc2n1` gave KB-3-1 tox inactive, A549 viability 10%, KB-V1 MDR tox inactive, Nrf2 inh -7% and PI4K2A inh 0.
Screening CCCCOC(=O)Nc1ccc(S(=O)(=O)Nc2ccc([N+](=O)[O-])cc2)cc1 returned KB-3-1 tox inactive, A549 viability -17%, KB-V1 MDR tox 21µM*, Nrf2 inh -24%, PI4K2A inh -5 and Giardia killer -17.
For C=CCn1c(Sc2ccccc2)nc2c1c(=O)[nH]c(=O)n2C the results were KB-3-1 tox 7.3µM*, A549 viability -1%, KB-V1 MDR tox 2.3µM*, Nrf2 inh -6%, PI4K2A inh -2 and Giardia killer -9.
Screening Cc1ccc(C2=NN(C(=O)CSc3nccn3C)C(c3ccco3)C2)cc1 (centres undefined) returned KB-3-1 tox inconclusive, A549 viability -8%, KB-V1 MDR tox 9.2µM*, Nrf2 inh inconclusive, PI4K2A inh -1 and Giardia killer 7.
`CCOC(=O)c1cnc2cc(C(F)(F)F)ccc2c1Nc1ccc(F)cc1F` gave KB-3-1 tox inactive, A549 viability 11%, KB-V1 MDR tox inactive, Nrf2 inh -8% and PI4K2A inh 2.
For O=C(Nc1nc2ccccc2s1)C1c2ccccc2Oc2ccccc21 the results were KB-3-1 tox inactive, A549 viability -15%, KB-V1 MDR tox 18µM*, Nrf2 inh inconclusive, PI4K2A inh 0 and Giardia killer 5.
Screening Cc1cc(C)n2nc(SCC(=O)Nc3ccccc3)nc2n1 returned KB-3-1 tox inactive, A549 viability 2%, KB-V1 MDR tox inconclusive, Nrf2 inh -7%, PI4K2A inh 7 and Giardia killer -5.
For COC(=O)c1ccc(-c2n[nH]c(=O)c3ccccc23)cc1 the results were KB-3-1 tox inactive, A549 viability 1%, KB-V1 MDR tox inactive, Nrf2 inh inconclusive, PI4K2A inh -2 and Giardia killer 13.
`CN(Cc1ccccc1)C(=O)c1ccc(CSc2nc3cccnc3n2Cc2ccccc2)cc1` gave KB-3-1 tox inactive, A549 viability inconclusive, KB-V1 MDR tox inactive, Nrf2 inh 21µM* and PI4K2A inh -4.
Screening CCOC(=O)c1c(Nc2ccc(OC)cc2)nnc(-c2ccccc2)c1-c1ccccc1 returned KB-3-1 tox inconclusive, A549 viability -13%, KB-V1 MDR tox inactive, Nrf2 inh inconclusive and PI4K2A inh 8.
O=C(O)c1ccc(S(=O)(=O)N[C@H](Cc2ccc(O)cc2)C(=O)O)cc1 was read as A549 viability -4% and Nrf2 inh 11%.
Screening CC[C@@H]1CC=C[C@H]2[C@H]1C(=O)N(Cc1ccccc1)[C@H]2c1ccoc1 returned KB-3-1 tox 15µM*, A549 viability -20%, KB-V1 MDR tox inconclusive, Nrf2 inh -14%, PI4K2A inh 10 and Giardia killer 24.
Cn1c(=O)c2[nH]c(C3CC=CCC3)nc2n(C)c1=O (centres undefined) was read as KB-3-1 tox inactive, A549 viability -4%, KB-V1 MDR tox inactive, Nrf2 inh inconclusive, PI4K2A inh -6 and Giardia killer -3.
CC(C(=O)NCCS(=O)(=O)c1ccc(Cl)cc1)S(=O)(=O)c1ccccc1 (centres undefined) was read as KB-3-1 tox inactive, A549 viability 5%, KB-V1 MDR tox inactive, Nrf2 inh -13%, PI4K2A inh -2 and Giardia killer -24.
Screening N#CC1=C(N)C(C#N)(C#N)[C@H](c2cccnc2)[C@H]2CN(C(=O)OCc3ccccc3)CC=C12 returned KB-3-1 tox inactive, A549 viability -11%, KB-V1 MDR tox inconclusive, Nrf2 inh inconclusive, PI4K2A inh -2 and Giardia killer 32.
For COc1ccc(CNC(=O)CCc2nc3cccnc3n2Cc2ccc(OC)cc2)cc1 the results were KB-3-1 tox inactive, A549 viability -12%, KB-V1 MDR tox inactive, Nrf2 inh -4% and PI4K2A inh 1.
